Sampled rows, rich in hits. Any-hit rate of the full collection: about 2.4%.
Cruzain Triton: qHTS Assay for Promiscuous and Specific Inhibitors of Cruzain (with detergent). Cruzipain (Trypanosoma cruzi), P25779. purified cruzain, Z-FR-AMC fluorescence, 0.01% Triton. Potency, µM, without a hit: max response, negative = inhibition, actives largely listed as inhibitors. 0.43% of 200,000 active. AID 1478, 2009;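 also: plate controls were neutral wells for no effect and buffer without enzyme for full effect; nearly all actives have a fitted effect of over 40% in size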
Target sequence (P25779 123-467 limits assumed): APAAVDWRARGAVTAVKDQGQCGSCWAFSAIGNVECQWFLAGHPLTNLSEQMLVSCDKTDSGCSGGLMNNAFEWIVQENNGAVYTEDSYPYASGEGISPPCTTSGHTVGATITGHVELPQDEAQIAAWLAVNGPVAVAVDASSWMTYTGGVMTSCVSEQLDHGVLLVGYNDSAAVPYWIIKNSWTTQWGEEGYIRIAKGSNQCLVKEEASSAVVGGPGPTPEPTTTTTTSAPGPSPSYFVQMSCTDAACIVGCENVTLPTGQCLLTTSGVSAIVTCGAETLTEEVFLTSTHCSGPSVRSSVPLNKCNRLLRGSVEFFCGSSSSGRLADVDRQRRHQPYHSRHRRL
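15 min RT preincubation of 1.5 nM cruzain with compound, then 2 uM Z-FR-AMC added; kinetic AMC fluorescence, 60 s delta. Triton X-100 0.01%, pH 5.5.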
Cruzain inh noDet: qHTS Assay for Promiscuous and Specific Inhibitors of Cruzain (without detergent); Potency, µM, for the others: max response, negative = inhibition, usual class: inhibitors; 2.3% of 200,000 active; purified cruzain, Z-FR-AMC fluorescence, no detergent; AID 1476, 2009;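 also: plate controls were enzyme without inhibitor for no effect and buffer without enzyme for full effect; nearly all actives have a fitted effect of over 40% in size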
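Purified cruzain at 1.5 nM, pre-incubated 15 min with compound at room temperature in 100 mM sodium acetate pH 5.5, 5 mM DTT, 0.00005% Triton X-100. Reaction started with 2 uM Z-FR-AMC; AMC fluorescence increase over 60 s gives rate.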
Active calls of the source: *. Calls follow the shape of the dose curve; as a rule, active = well fitted curve in the direction sought with a large enough effect; inconclusive = small, poorly fitted or top-dose-only effect, or another doubt; inactive = no such curve, though single readings can be large; an effect the other way counts as inactive or inconclusive. Potency is read from the fitted curve at half-maximal effect.

`Cc1cc(-c2nc3ncccc3o2)ccc1N` gave Cruzain Triton 28µM* and Cruzain inh noDet inconclusive.
CCCn1c(CCCNC(=O)c2ccccc2OC)nc2ccccc21 was read as Cruzain Triton 8% and Cruzain inh noDet 12%.
For O=C(c1ccncc1)N1CCC[C@@]2(CCN(c3cccc(-c4ccccc4)c3)C2)C1 the results were Cruzain Triton -6% and Cruzain inh noDet inconclusive.
`CCOC(=O)c1sc2ccccc2c1S(=O)(=O)N1CCN(c2cccc(OC)c2)CC1` gave Cruzain Triton -3% and Cruzain inh noDet -11%.
`Cc1ccc(NC(=O)c2noc3c2CC(C(C)(C)C)CC3)cc1` (stereo not drawn) gave Cruzain Triton 5% and Cruzain inh noDet 13µM*.
`CCn1cc2nc(SCC(=O)Nc3ccc(C)cc3)n(Cc3ccc(C)cc3)c(=O)c2n1` gave Cruzain Triton -2% and Cruzain inh noDet inconclusive.
Screening COc1ccc(C2NC(=O)c3sc(=S)n(-c4ccccc4)c3N2)cc1 (stereo not drawn) returned Cruzain Triton 0% and Cruzain inh noDet 25µM*.
`COc1ccc2c(Sc3ccc(Cl)cc3)c(C(=O)NCCCN3CCCCC3)[nH]c2c1` gave Cruzain Triton -9% and Cruzain inh noDet -13%.
`COc1cc(C)c(Cl)cc1S(=O)(=O)NCCc1c(C)[nH]c2ccccc12` gave Cruzain Triton -14% and Cruzain inh noDet 10%.
`CCOC(=O)C1=C(c2ccccc2)N=c2s/c(=C\c3ccco3)c(=O)n2C1c1cccs1` (stereo not drawn) gave Cruzain Triton -1% and Cruzain inh noDet inconclusive.
`Cc1cccc(C)c1OCC(=O)N/N=C/c1cccn1C` gave Cruzain Triton -6% and Cruzain inh noDet -9%.
For CC(C)(C)C(=O)Nc1nc2c(s1)COc1ccccc1-2 the results were Cruzain Triton -13% and Cruzain inh noDet 6%.
For CCOC(=O)CNC(=O)c1cc2c(=O)n3cccc(C)c3nc2n1C the results were Cruzain Triton -1% and Cruzain inh noDet 13%.
COc1ccc2c(CNC3CCC(C)CC3)c(C(=O)O)n(Cc3ccccc3)c2c1 (stereo not drawn) was read as Cruzain Triton -3% and Cruzain inh noDet -7%.
Screening Cc1ccc(NC(=O)[C@@H](c2ccccc2)N2Cc3ccccc3C2=O)cc1F returned Cruzain Triton -7% and Cruzain inh noDet 1%.
Screening O=C(Nc1ccc(O)c(-c2nc3ccccc3s2)c1)c1cccs1 returned Cruzain Triton -2% and Cruzain inh noDet inconclusive.
O=C(NCCc1ccccc1)C1CCN(S(=O)(=O)c2cccc3nsnc23)CC1 was read as Cruzain Triton 2% and Cruzain inh noDet -6%.
`COc1ccc(Cl)cc1Nc1nc(-c2sc(NC(=O)c3ccccc3)nc2C)cs1` gave Cruzain Triton 2% and Cruzain inh noDet 6.3µM*.
Cc1ccc(C(=O)Oc2coc(CSc3nnc(NC(=O)c4cccs4)s3)cc2=O)cc1 was read as Cruzain Triton -1% and Cruzain inh noDet 25µM*.
`CCn1c(CC(=O)Nc2ccc(C)c(Cl)c2)nnc1SCc1ccc(Cl)c(Cl)c1` gave Cruzain Triton 5% and Cruzain inh noDet 13µM*.
For Cc1cccc(NC(=O)CCNS(=O)(=O)c2ccc3c(c2)CCN3C(=O)C2CC2)c1 the results were Cruzain Triton 0% and Cruzain inh noDet 3%.
Screening Cn1c(CS/C(N)=N/N=C/c2ccccc2)c(Br)c(=O)n1-c1ccccc1 returned Cruzain Triton inconclusive and Cruzain inh noDet 32µM*.
COc1ccccc1NC(=O)C1=C(C)Nc2nc(-c3ccc(N(C)C)cc3)nn2C1c1ccncc1 (stereo not drawn) was read as Cruzain Triton -6% and Cruzain inh noDet inconclusive.
O=C(CSc1nnnn1-c1ccc(Cl)cc1)NC(=O)Nc1ccc2c(c1)OCCO2 was read as Cruzain Triton -2% and Cruzain inh noDet 25µM*.
`Cc1ccc2c(c1)C(c1ccc(F)cc1)N(C(=O)COc1ccc(Cl)cc1Cl)CC(=O)N2` (stereo not drawn) gave Cruzain Triton -6% and Cruzain inh noDet inconclusive.
Screening O=C(COC(=O)c1ccc2c(c1)C(=O)N(c1cccc3ncccc13)C2=O)c1ccc(Cl)cc1 returned Cruzain Triton -4% and Cruzain inh noDet inconclusive.
Screening CC1=C(C(=O)Nc2ccccc2C)C(c2cccs2)n2nc(SCc3ccccc3)nc2N1 (stereo not drawn) returned Cruzain Triton -1% and Cruzain inh noDet 25µM*.
For COc1cccc(-n2c(SCc3ccccc3C)nc3c([nH]c4ccccc43)c2=O)c1 the results were Cruzain Triton 0% and Cruzain inh noDet 4µM*.
Cc1ccccc1OCCn1nc(C(=O)O)c2ccccc2c1=O was read as Cruzain Triton -5% and Cruzain inh noDet 16%.

Compound activity deposited in PubChem by National Center for Advancing Translational Sciences (NCATS).
